Hits are enriched below; roughly 12% of the tested compounds scored in any of these assays.
Lmaj promast: Leishmania major promastigote growth inhibition, primary screen; 200,000 compounds, 9% hits; Leishmania major promastigotes, resazurin fluorescence viability; inhibition, % at 10 µM; in the data active = inhibition above about 50%;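 also: promastigotes grown with compound for 44 hours at 28 °C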
Insulin prom up: insulin promoter activators in MIN6 cells, imaging, high-content screening, mouse beta cells; 190,000 compounds, 0.3% hits; AID 1625, 2009; z-score at 5 µM; MIN6 insulin promoter-GFP reporter; active compounds read high;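 active = z-score above 3 at 5 µM with at least 500 cells counted in the well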
WT yeast gro inh: growth inhibition of WT strain, primary screen, mitochondrial fusion inhibitor project, WT and mutant strains, chemical genetic. mitochondrial fusion phenotypic screen. inhibition, % at 10 µM. 190,000 compounds, 2.1% hits. AID 1362, 2008; in the data active = inhibition above about 58%; tested in S. cerevisiae
KCC2 mod: KCC2 cotransporter modulators, thallium flux, primary screen, cell-based, HEK293 KCC2, FluoZin-2 fluorescence, MLSMR. 190,000 compounds, 2.2% hits. KCC2 cells, thallium flux FluoZin-2 fluorescence. B-score of Tl+ flux slope (higher = more flux/activation; lower = inhibition) at 10 µM;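 active = thallium flux slope and its plate-corrected score both differing from the plate sample mean at a set confidence after two filtering rounds, in either direction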;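 also: slope of fluorescence scaled to starting intensity during 10 to 20 s after thallium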
ROMK primary: ROMK potassium channel modulators, primary screen, cell-based, thallium flux, MLSMR library. ATP-sensitive inward rectifier potassium channel 1 (Homo sapiens), P48048. Tet-inducible ROMK, thallium flux fluorescence; actives lie on both sides. B-score at 10 µM. 130,000 compounds, 2% hits. AID 1918, 2009;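 active = signal ratio slope over the read window, or its plate-corrected B-score, at least 3 SD from the plate mean, either direction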;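 also: B-score of the F/F0 ratio slope over 7 to 12 s after thallium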
Target sequence (P48048 whole entry, looked up): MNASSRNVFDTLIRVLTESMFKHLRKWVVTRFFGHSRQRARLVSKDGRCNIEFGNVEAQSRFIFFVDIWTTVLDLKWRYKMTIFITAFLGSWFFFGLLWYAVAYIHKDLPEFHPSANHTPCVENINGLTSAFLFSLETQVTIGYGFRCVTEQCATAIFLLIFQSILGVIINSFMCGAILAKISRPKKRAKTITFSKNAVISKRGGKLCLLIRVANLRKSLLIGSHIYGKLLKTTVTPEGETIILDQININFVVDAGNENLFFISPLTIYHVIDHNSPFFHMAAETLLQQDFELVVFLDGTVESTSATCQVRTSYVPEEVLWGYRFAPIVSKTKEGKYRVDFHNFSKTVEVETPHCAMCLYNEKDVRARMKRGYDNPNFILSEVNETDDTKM
Insulin prom inh: inhibitors of insulin promoter-driven GFP, primary screen, imaging, TRM-6 cells (human fetal islet line), eGFP reporter, cell count; reporter expression induced with tamoxifen; inhibition, % at 2 µM; 130,000 compounds, 0.9% hits;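 active = inhibition above the mean plus 3 SD, with well images judged a real hit on visual review, cut at about 60% in these data, passing the limit was not always enough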
An asterisk follows results filed as active; / = no result shown.

SMILES	Lmaj promast	Insulin prom up	WT yeast gro inh	KCC2 mod	ROMK primary	Insulin prom inh
Cc1cc2nc(C)c(Cc3ccccc3)c(=O)n2[nH]1	97.5*	0.27	-15.5	/	1.01	10.0
CC(=O)c1ccc(NC(=S)Nc2ccc(Br)c(Cl)c2)cc1	-0.6	-1.06	76.7*	0.0796	0.776	/
Cc1csc(SC(C)C(=O)NCC(=O)Nc2ccc(F)c(F)c2F)n1 (stereo not drawn)	-5.0	/	-1.7	0.523	-0.0739	/
O=C(Nc1ccccc1)NC1CCN(Cc2ccccc2)CC1	28.9	0.14	-9.8	0.194	0.563	-68.4
COc1ccc(Cn2nc(C)n(N(C)c3ncc(C(F)(F)F)cc3Cl)c2=O)cc1	98.7*	/	-7.0	-0.419	-0.00651	-53.1
O=C(CN1C(=O)NC(Cc2c[nH]c3ccccc23)C1=O)Nc1cccc(S(=O)(=O)N2CCCCCC2)c1 (stereo not drawn)	64.3*	-0.63	-13.5	-2.61	/	40.7
O=[N+]([O-])c1ccc(N/N=C2/CCCCC2c2ccccn2)cc1 (stereo not drawn)	97.6*	0.17	74.0*	-0.932	/	/
CCC1=[N+](C)c2cccc3cccc(c23)N1C	17.0	-0.44	59.1*	0.254	-0.37	-55.6
COc1ccc(C(=O)Nc2c3c(nn2-c2cccc(Cl)c2)CS(=O)C3)cc1 (stereo not drawn)	97.6*	-0.82	-11.8	1.33	-0.892	/
CN(Cc1ccccc1)S(=O)(=O)c1ccc(OCC(=O)Nc2cccc([N+](=O)[O-])c2)cc1	-5.8	0.7	-14.2	0.0222	/	/
Cc1nn(Cc2ccccc2Cl)c(C)c1NC(=O)CCCn1nc([N+](=O)[O-])c(Cl)c1C	12.1	0.39	-5.9	-0.0979	-0.0529	-46.4
CNC(=S)N1N=C(c2ccc(C)cc2)CC1c1cc(OC)ccc1OC (stereo not drawn)	53.0*	-1.25	48.0	-0.0666	1.45	/
O=C1c2ccccc2C(=O)N1CC(O)CNc1ccc(Br)cc1 (stereo not drawn)	9.4	0.28	5.4	-0.417	/	72.4*
CSc1nccn1CC(=O)Nc1ccc(F)cc1	-2.5	/	37.4	/	0.0634	-92.9
Cc1c(Cl)cccc1Nc1nc(N)nc(CN2CCc3ccccc3C2)n1	89.1*	0.2	36.3	/	-0.799	14.8
O=C(NCc1ccccc1)c1ccc2c(=O)[nH]c3c(C(=O)NCC4CCCO4)sc(=S)n3c2c1 (stereo not drawn)	5.8	/	-5.3	-2.83	-0.0773	/
CC(C)(C)C(=O)Nc1cccc(C(=O)Nc2cc(C(=O)O)cc(C(=O)O)c2)c1	-3.3	-0.06	-10.7	0.219	0.202	12.9
CC(C)CN(CCCNC(=O)CN1C(=O)COc2ccc(S(=O)(=O)N3CCCC3)cc21)CC(C)C	-4.3	0.18	3.9	-0.172	-1.47	-11.8
Cc1ccc(S(=O)(=O)N2CCN(c3ccc([N+](=O)[O-])cn3)CC2)cc1	/	-0.23	/	/	/	/
CCN1CCN(c2nc3sc4c(c3c(=O)n2-c2ccc(OC)cc2)CCCCC4)CC1	97.8*	-0.47	-3.1	0.378	/	-5.7
O=C(COC(=O)c1cc(Cl)ccc1[N+](=O)[O-])NCc1ccc(Cl)cc1Cl	62.2*	-0.05	61.3*	-2.82	-0.859	-33.3
CCOc1ccc(N2CC(C(=O)NCCCN3CCOCC3)CC2=O)cc1 (stereo not drawn)	-2.2	/	6.8	0.0287	0.628	6.2
O=C(C1CC1)N1CCCN(C(=O)C2CC2)CC1	-7.5	0.11	10.9	-0.0431	/	30.8
COCCNC(=O)CSc1ccc(C)cc1	-6.3	0.62	-12.4	-0.461	/	/
COc1cc(C)c(C(=O)Oc2cc(C)c(C(=O)O)c(O)c2C)c(OC)c1C	-11.0	0.72	-12.4	-2.05	/	/
SMILES	Lmaj promast	Insulin prom up	WT yeast gro inh	KCC2 mod	ROMK primary	Insulin prom inh
COc1ccc(NC2c3ccccc3C(=O)N2c2ccccn2)cc1Cl (stereo not drawn)	8.7	1.11	-8.6	0.311	/	/
CC(OC(=O)CCCc1nc2ccccc2s1)C(=O)NC(N)=O (stereo not drawn)	/	0.04	/	1.32	/	/
C=CCn1c(N)cc(=O)nc1SCC(=O)Nc1ccc(C)cc1	-7.3	0.11	-16.1	-0.738	0.141	9.1
Cc1cccc(C)c1N=Cc1c(O)n(-c2nccs2)c(=O)c2ccccc12	9.8	-0.44	10.1	-0.387	/	/
O=C(/C=C/c1cccc(Br)c1)N1CCN(c2cccc(C(F)(F)F)c2)CC1	-5.0	0.04	67.0*	-0.179	-0.333	/
CC(=O)N1CCN(CC(=O)Nc2c(Cl)cccc2Cl)CC1	-5.6	-0.88	27.4	0.737	/	15.6
COc1ccc(-c2cc(-c3ccccc3O)[nH]n2)cc1	98.8*	0.39	37.2	-1.95	/	-26.8
CC1CCN(CCC(=O)N/N=C/c2ccc([N+](=O)[O-])cc2)CC1	80.5*	/	-0.6	0.0224	-0.22	/
O=C(Nc1cc(Cl)ccc1Oc1ccccc1)c1ccc(F)cc1	0.4	0.51	65.9*	0.403	/	/
OC(CNCc1ccco1)Cn1c2ccccc2c2ccccc21 (stereo not drawn)	6.9	-0.28	15.9	-0.587	-2.15	-37.1
O=S(=O)(c1ccc(Br)cc1)N1CCCC1c1nc2ccccc2s1 (stereo not drawn)	36.7	-0.59	17.3	/	/	25.0
CCOC(=O)CN(C(=O)c1ccccc1)c1ccccc1C	7.2	-0.76	7.5	-0.224	0.00209	-32.4
CCOC(=O)c1c(NC(=O)CSc2nnc3c(n2)[nH]c2ccc(F)cc23)sc(C(C)=O)c1C	1.0	/	4.0	-0.585	/	-8.0
COc1cccc(CNCC(O)(c2ccc(Cl)cc2)c2ccc(Cl)cc2)c1	65.5*	-0.06	-4.6	/	-0.777	/
CCNC(=O)/C(C#N)=C/c1c(N2CCN(Cc3ccc4c(c3)OCO4)CC2)nc2c(C)cccn2c1=O	55.5*	-0.91	-1.3	-1.24	/	/
O=C(CN1CCc2ccccc2C1)NC1CCCC1	5.9	-0.34	5.3	0.406	1.04	-30.2
Cc1cc(C)c(S(C)(=O)=O)c(Oc2ccccc2C)n1	-3.6	2.11	-7.6	0.466	/	/
Cc1cc(C)cc(COn2ccnc2)c1	-3.1	1.78	8.4	-0.779	0.926	67.9*
CCn1c(SCC(=O)c2ccc3c(c2)Cc2ccccc2-3)nnc1-c1ccc(N)cc1	-3.5	-0.48	-3.1	-1.27	/	45.7
Cc1ccc(OP(=O)(Nc2c(C)n(C)n(-c3ccccc3)c2=O)Oc2ccc(C)cc2)cc1	68.5*	-0.08	-10.8	-0.0428	0.0776	0.0
CN1CCCN(C(=O)c2ccc(Cl)c(S(=O)(=O)N(C)c3ccccc3)c2)CC1	72.4*	0.01	4.7	-0.404	/	/
Cn1c(=O)c2c(nc(OCc3ccc4c(c3)OCO4)n2Cc2ccccc2Cl)n(C)c1=O	-1.8	0.29	1.6	0.466	/	-38.7
COc1ccc(CC(=O)Nc2cccc(-c3nnc(-c4ccc(C)cc4)o3)c2)cc1OC	-2.0	/	0.5	-0.0329	0.362	/
COc1ccccc1-n1nnnc1SCC(=O)NC1CCCC1	0.0	0.28	-23.4	-0.1	/	30.0
O=C(CCN1CCN(C/C=C/c2ccccc2)CC1)Nc1ccccc1F	97.2*	-0.12	12.9	-0.066	/	40.5
